Records with an inconclusive call do not appear. Active and inactive are the calls of the source. Calls come from the whole dose curve; as a rule, active = well fitted inhibition curve with a large enough effect; inconclusive = small, poorly fitted or top-dose-only effect; inactive = flat fitted curve, though single readings scatter.
Legend:
Assay in all cases: qHTS profiling for inhibitors of Plasmodium falciparum proliferation (AID 504749); note: nearly all actives have a fitted effect of over 60% in size
Details in all cases: P. falciparum in erythrocytes, SYBR Green DNA, 72 h; series mostly up to 28.7 µM
[1] = system: C2A
Summary of the method: (§1)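 Each compound contacts P. falciparum-infected red blood cells for 72 h at 37 C; lysis buffer (Tris, EDTA, saponin, Triton X, SYBR Green I) is added and fluorescence measured next morning; values normalized to controls.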

[2] = system: CP185
Summary of the method: as §1

[3] = system: CP191
Summary of the method: as §1

[4] = system: CP192
Summary of the method: as §1

[5] = system: CP194
Summary of the method: as §1

[6] = system: CP201
Summary of the method: as §1

[7] = system: CP203
Summary of the method: as §1

[8] = system: CP211
Summary of the method: as §1

[9] = system: CP215
Summary of the method: as §1

[10] = system: CP217
Summary of the method: as §1

[11] = system: CP237
Summary of the method: as §1

[12] = system: CP238
Summary of the method: as §1

[13] = system: CP247
Summary of the method: as §1

[14] = system: CP250
Summary of the method: as §1

[15] = system: CP252
Summary of the method: as §1

[16] = system: CP256
Summary of the method: as §1

[17] = system: CP260
Summary of the method: as §1

[18] = system: CP262
Summary of the method: as §1

[19] = system: CP265
Summary of the method: as §1

[20] = system: CP266
Summary of the method: as §1

Measured: Potency
Potency is the fitted concentration of half-maximal effect.

Oc1cc(O)c2c(c1)OC(c1ccc(O)c(O)c1)C(O)C2 (stereo not drawn)
inactive: all assays above

CC(C)(C)C(=O)OCOC(=O)[C@@H]1N2C(=O)[C@@H](N=CN3CCCCCC3)[C@H]2SC1(C)C
inactive: all assays above

CC(=O)Oc1c(C)cc(OCC(O)CNC(C)C)c(C)c1C (stereo not drawn)
inactive: all assays above

C[C@H]1C[C@H]2[C@@H]3CCC4=CC(=O)C=C[C@]4(C)[C@@]3(F)[C@@H](O)C[C@]2(C)[C@@]1(O)C(=O)CO
inactive: all assays above

CC(NNC(=O)c1ccccc1)c1ccccc1 (stereo not drawn)
inactive: all assays above

CCCCCCCC/C=C\CCCCCCCC(=O)O
inactive: all assays above

C[C@]12O[C@H](C[C@]1(O)CO)n1c3ccccc3c3c4c(c5c6ccccc6n2c5c31)CNC4=O
active: [1] 316 nM | [2] 316 nM | [3] 282 nM | [4] 379 nM | [5] 379 nM | [6] 536 nM | [7] 269 nM | [8] 426 nM | [9] 426 nM | [10] 316 nM | [11] 224 nM | [12] 282 nM | [13] 224 nM | [14] 251 nM | [15] 316 nM | [16] 398 nM | [17] 224 nM | [18] 426 nM | [19] 447 nM | [20] 675 nM

C=CCSSSCC=C
inactive: all assays above

CCCCCCCCCCCCCC[n+]1ccc(C)cc1
active: [1] 3160 nM | [2] 5010 nM | [3] 2820 nM | [4] 4780 nM | [5] 4260 nM | [6] 4780 nM | [7] 3790 nM | [8] 3380 nM | [9] 4260 nM | [10] 3980 nM | [11] 3550 nM | [12] 4470 nM | [13] 3980 nM | [14] 3980 nM | [15] 4470 nM | [16] 5010 nM | [17] 2510 nM | [19] 4470 nM | [20] 4260 nM
inactive: [18]

Cc1ccccc1
inactive: all assays above

O=CCCCC=O
not listed: [17]
inactive: all other assays above

Nc1c(N=Nc2ccc(-c3ccc(N=Nc4cc(S(=O)(=O)O)c5ccccc5c4N)cc3)cc2)cc(S(=O)(=O)O)c2ccccc12
inactive: all assays above

O=S(=O)(O)c1ccc2c(N=Nc3ccc(S(=O)(=O)O)c4ccccc34)c(O)c(S(=O)(=O)O)cc2c1
not listed: [9]
inactive: all other assays above

CCCCC(C)(O)C/C=C/[C@H]1[C@H](O)CC(=O)[C@@H]1CCCCCCC(=O)OC (stereo partly drawn)
not listed: [9]
inactive: all other assays above

CCOc1ccc2c(c1)C(C)=CC(C)(C)N2
not listed: [9] | [19]
inactive: all other assays above

COc1ccc2c3c1O[C@H]1C[C@@H](O)C=C[C@@]31CCN(C)C2
inactive: all assays above

CC(C)=O
not listed: [16] | [19]
inactive: all other assays above

CC(Cc1ccc(O)c(O)c1)C(C)Cc1ccc(O)c(O)c1 (stereo not drawn)
not listed: [9] | [11]
inactive: all other assays above

O=C(O)c1cc(=O)c2c3nc4ccccc4oc-3cc(=O)c2[nH]1
active: [11] 2820 nM | [17] 12600 nM
not listed: [18]
inactive: all other assays above

Cc1ccccc1OCC(O)CNCCOc1ccc(C(N)=O)cc1 (stereo not drawn)
inactive: all assays above

O=C(O)CN(CCN(CC(=O)O)CC(=O)O)CC(=O)O
not listed: [9]
inactive: all other assays above

CCOc1ccc(N=Nc2ccc(N)cc2N)cc1
not listed: [13]
inactive: all other assays above
